Hsp90 inh: displaces geldanamycin probe from tumor Hsp90. NCI-N417 lysate Hsp90, Cy3B-geldanamycin FP displacement. inhibition, % at 30 µM. actives 0.35% (n = 64,000). AID 429;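 active means inhibition above 50%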;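 further: 0% = tracer plus lysate wells and 100% = tracer alone without lysate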
M1 agonist: agonists of M1 muscarinic receptor; CHO-M1 cells, Fluo-4 calcium fluorescence, agonist mode; active compounds read high; B-score at 10 µM; actives 3% (n = 64,000);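 active means fluorescence rise, raw or as B-score row- and column-corrected plate score, outside the 99.7% band of its plate's samples, either direction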
MMP13 inh: inhibitors of human MMP13 | AID 570 | actives 0.07% (n = 65,000) | MMP-13 fTHP FRET cleavage, Mca fluorescence | inhibition, % at 4 µM | P45452;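 active means inhibition above the mean of compound-free control plate wells plus 3 SD, cut at about 14% in these data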;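 further: 0% = DMSO wells and 100% = wells with reference MMP-13 inhibitor after basal subtraction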
Cdc25B inh: human M-phase inducer phosphatase 2 inhibition; AID 368; P30305; actives 0.1% (n = 65,000); inhibition, %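 (compounds tested at 10 µM final in the well)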; recombinant Cdc25B, OMFP fluorescence Ex485/Em525; in the data active means inhibition above about 50%
Target sequence (P30305 whole entry, looked up): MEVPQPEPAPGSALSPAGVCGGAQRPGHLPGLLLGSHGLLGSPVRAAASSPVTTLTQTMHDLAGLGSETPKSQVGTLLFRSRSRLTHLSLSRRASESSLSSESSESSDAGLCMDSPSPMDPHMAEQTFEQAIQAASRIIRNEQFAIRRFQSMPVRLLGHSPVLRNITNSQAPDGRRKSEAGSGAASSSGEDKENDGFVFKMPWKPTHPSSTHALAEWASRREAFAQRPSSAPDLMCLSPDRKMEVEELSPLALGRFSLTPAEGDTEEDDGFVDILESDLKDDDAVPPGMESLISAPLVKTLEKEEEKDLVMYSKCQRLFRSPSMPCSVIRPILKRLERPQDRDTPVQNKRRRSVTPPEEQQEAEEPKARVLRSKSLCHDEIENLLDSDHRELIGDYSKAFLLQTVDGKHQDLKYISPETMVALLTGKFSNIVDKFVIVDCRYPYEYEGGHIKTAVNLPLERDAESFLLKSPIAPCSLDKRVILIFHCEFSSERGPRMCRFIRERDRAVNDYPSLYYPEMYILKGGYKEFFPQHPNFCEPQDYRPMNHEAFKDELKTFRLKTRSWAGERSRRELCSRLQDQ
DUSP1 inh: human dual specificity phosphatase 1 inhibition; P28562; recombinant MKP-1, OMFP hydrolysis fluorescence; inhibition, %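 (compounds tested at a single concentration somewhere between 10 and 100 µM)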; actives 0.15% (n = 65,000);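 active means inhibition above about 50%, limit read from the data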;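 further: 0% = DMSO max control wells and 100% = wells with enzyme stopped by NaOH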
M1 antagonist: blocks the rat M1 muscarinic receptor response to acetylcholine; P08482; CHO-M1 cells, Fluo-4 calcium, ACh EC80 antagonist mode; active compounds read low; B-score at 10 µM; actives 3.4% (n = 64,000); AID 628;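 active means calcium fluorescence response, raw or row-and-column corrected B-score, differing from the plate sample mean either way at a set confidence level, mostly lower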
M1 antag conf: M1 muscarinic receptor (rat) antagonism, confirmed | shares compounds with M1 antagonist | CHO-M1 cells, Fluo-4 calcium, ACh EC80 antagonism; active compounds read low | calcium response (max-min fluorescence) at 10 µM | actives 43% (n = 1,700) | AID 677;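 active means calcium response below the same-plate mean of wells given acetylcholine alone at its 80%-effect dose, minus 3 SD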;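 further: raw fluorescence intensity difference in arbitrary instrument units and not normalized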
mGluR4 antag: mGluR4 (human) activity, M1 antagonist secondary assay | shares compounds with M1 antagonist | CHO-mGluR4 calcium flux, Fluo-4 fluorescence, glutamate EC80; active compounds read low | fluorescence response (max-min) at 10 µM | actives 0.9% (n = 1,700) | AID 678;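 active means fluorescence response below the plate's average for near-maximal glutamate wells, less 3 SD of those wells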;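 further: raw unnormalized fluorescence span taken in the window right after glutamate addition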
An asterisk follows results filed as active; / = not tested or not shown. Sampled rows, rich in hits. Any-hit rate of the full collection: about 6.1%.

SMILES	Hsp90 inh	M1 agonist	MMP13 inh	Cdc25B inh	DUSP1 inh	M1 antagonist	M1 antag conf	mGluR4 antag
Cc1ccccc1CS(=O)(=O)Cc1ccc(C(=O)NCc2cccnc2)o1	-3.8	-0.217	4.1	-7.5	1.6	0.0167	/	/
Cc1cc(N2CCOCC2)nc2cc(O)ccc12	-3.8	0.479	-78.0	-4.8	1.4	0.528	/	/
O=C1c2cccnc2C(=O)N1Cc1ccco1	-1.3	0.686	1.9	0.3	1.2	0.294	/	/
CC(C)CC(=O)N1CCN(S(C)(=O)=O)CC1	-4.3	-0.117	2.3	-3.4	0.4	-3.62*	594	238
COC(=O)C1=C(C)NC(=O)NC1c1cn(-c2ccccc2)nc1-c1cccs1 (configuration not stated)	/	-1.12	-0.2	-8.8	27.0	-2.69*	429	203
CCOC(=O)N1CCC(N2Cc3cccc(C(=O)NCc4ccccn4)c3C2=O)CC1	-2.0	0.676	6.1	-17.8	9.2	-2.5*	500*	247
CCOC(=O)c1cnc(-n2nc(C)cc2C)nc1NCc1ccccc1	7.3	1.2	-6.5	3.8	-0.7	-4.29*	405*	196
CCC(C(=O)Nc1ccccc1OC)n1c(C(=O)OC)cc2ccsc21 (configuration not stated)	-3.7	-0.217	-0.1	-13.0	3.1	0.121	/	/
CCOc1ccccc1NC1c2ccccc2C(=O)N1Cc1ccco1 (configuration not stated)	-3.6	0.298	-2.0	-0.8	-9.7	-0.863*	531	247
N=c1n(CCN2CCCCC2)c2ccccc2n1CC(O)c1cccc(Br)c1 (configuration not stated)	-0.7	-0.29	-1.8	-25.5	1.5	-4.08*	447	198
CC(=O)c1ccc(OCC(O)CN2C(C)CCCC2C)cc1 (configuration not stated)	-2.8	0.77	-5.6	2.5	-1.6	-1.98*	518	245
CCCc1cc(=O)oc2cc(C)cc(OCc3nn[nH]n3)c12	-1.7	0.242	-157.3	-1.9	-15.7	0.265	/	/
Cc1cc(N2CCN(c3ccccn3)CC2)n2c(nc3ccccc32)c1C#N	-5.8	3.13	-2.1	3.7	-7.7	-2.2*	576	127*
Cc1cc(N2CCCN(C)CC2)nc2cc(Cl)ccc12	0.0	-1.26	-6.5	-6.0	-8.3	-3.71*	378*	259
CC(C(=O)c1ccccc1)n1cnc2ccccc2c1=O (configuration not stated)	-1.0	-0.262	5.3	-10.1	-1.0	-10*	608	209
O=C1CC(N2CCN(C/C=C/c3ccccc3)CC2)C(=O)N1Cc1cccs1 (configuration not stated)	2.4	0.965	-1.8	-11.8	25.4	-19.2*	22.9*	216
Cc1ccccc1OCc1nc(-c2ccc(-n3cccc3)cc2)no1	-1.0	-2.28	-2.9	-9.7	4.0	0.433	/	/
Cc1ccccc1-c1nn2c(-c3ccccc3)nnc2s1	-3.8	0.147	1.8	8.1	0.1	-2.67*	650	261
O=C(COC(=O)c1ccc(Br)o1)NCc1ccco1	/	0.341	-0.5	-9.5	4.7	-0.0525	/	/
CC(O)c1n(C)c(Cl)c[n+]1C (configuration not stated)	-0.1	-0.496	-0.8	-16.8	-13.3	0.0795	/	/
CCn1c(CNc2ccccc2Cl)nnc1SCC(=O)NCc1ccccc1	-6.9	0.34	-3.8	-20.2	-13.1	-2.98*	465*	239
O=C1CSC(c2ccccc2F)N1CCN1CCCCC1 (configuration not stated)	-1.1	-0.0339	4.5	-10.4	9.8	-2.75*	481*	230
COc1ccc(S(=O)(=O)N2CC3C4C=CC(C4)C3C2)cc1 (configuration not stated)	-1.9	-0.32	-6.4	-4.7	5.0	0.907	/	/
Cc1nc2ccccc2c(=O)n1NC(=O)c1ccc(F)cc1Cl	-2.1	0.0781	2.3	-4.5	4.1	-0.262	/	/
COc1cccc(C=Nc2ccc3c(c2)OCCO3)c1O	9.5	0.428	-3.4	-3.0	-8.9	0.00101	/	/
SMILES	Hsp90 inh	M1 agonist	MMP13 inh	Cdc25B inh	DUSP1 inh	M1 antagonist	M1 antag conf	mGluR4 antag
COc1cccc(OC)c1OCCCc1c(C)n[nH]c1C	-0.8	-0.509	0.5	12.5	-9.1	-0.302	/	/
CCN1CCN(C(c2ccccc2)c2nnnn2CCc2ccc(OC)c(OC)c2)CC1 (configuration not stated)	-1.6	-0.494	-7.5	7.4	11.3	0.0131	/	/
CC(C)(C)OC(=O)N1CCC(C(=O)N[C@H](Cc2ccccc2)C(=O)O)CC1	0.7	-1.42	-1.8	5.8	-8.6	0.333	/	/
COc1ccc(CCn2nnnc2C(c2ccc(Cl)cc2)N2CCN(C)CC2)cc1OC (configuration not stated)	-4.3	0.0469	-1.1	2.8	-17.5	-3.12*	630	258
COc1cc2c(cc1OC)CN(C(=O)c1ccc(OC)c(S(=O)(=O)N3CCOCC3)c1)CC2	-5.5	-0.731	0.6	2.9	10.4	-0.836*	586	239
COc1ccc(OCCC(=O)Nc2cc(C)on2)cc1	-0.2	-0.03	-2.2	-8.4	2.2	0.679	/	/
CCOc1ccccc1-c1nc(-c2ccc(C)nc2OC)no1	-1.9	-0.0657	-6.1	-3.9	1.9	-0.784*	663	237
O=C(C1Cc2ccccc2CN1S(=O)(=O)c1cccs1)N1CCCCC1 (configuration not stated)	-13.8	0.0454	6.2	-2.2	-6.7	0.446	/	/
CN1CCN(Cc2ccc(OCc3ccccc3)cc2)CC1	-1.9	-1.19	2.7	-3.4	7.7	-1.14	/	/
CCc1sc(NC(=O)COC)nc1-c1ccccc1	-3.6	-0.0159	-0.2	-8.4	0.2	-5.95*	456*	266
OC(C#CCN1CCCCC1)c1ccccc1 (configuration not stated)	1.5	0.132	-3.8	-3.5	6.0	-2.63*	432	185
O=C(NC1CCCCC1)c1ccc(S(=O)(=O)NCc2ccco2)cc1	-7.2	-1.26	-4.6	-6.7	-14.9	-2.44*	634	228
O=S(=O)(c1ccc(OCC(O)CN2CCN(c3ccccc3)CC2)cc1)N1CCOCC1 (configuration not stated)	-0.3	-0.301	1.9	-29.1	-6.1	-0.554	/	/
CCOc1ccc(C2CC(c3cccc(OC)c3)Nc3ncnn32)cc1 (configuration not stated)	-4.8	-0.069	-3.7	-6.9	32.2	0.00718	/	/
NCCCCCNC(=O)/C=N\O	-3.4	-0.697	-3.0	-9.3	2.8	-0.221	/	/
O=C1CC(N2CCN(C3CC(=O)N(CCc4ccccc4)C3=O)CC2)C(=O)N1CCc1ccccc1 (configuration not stated)	-1.3	0.107	3.2	-3.9	21.0	0.299	/	/
